Measurements from PubChem BioAssay.
Activity calls are given as the source filed them.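 Rule for the calls, unless noted: active = NADPH fluorescence slope more negative than the mean of all samples by about 3 SD, 99.7% confidence; inactive = the rest.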

Tests used:
[1] = inhibitors of TNFa-induced NFkB p65 translocation, primary screen, imaging, HUVEC, MLSMR starter and 10KST1 sets (AID 438;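 active = inhibition above 20% together with a positive visual image hit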;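 note: compound added about 3h40 before a 20 min TNFalpha stimulation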;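 for inhibition: signal is the nuclear over cytoplasmic p65 intensity ratio per well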); conditions: HUVEC TNFa-induced p65 nuclear translocation; cell count: measured here: nuclei count (cytotoxicity indicator), at 2.08 µM; inhibition: at 2 µM, stronger effect = higher value, 0% TNFa-plus-vehicle, 100% no-TNFa wells
[2] = inhibitors of mutant huntingtin aggregation, primary screen, imaging, exon1htt(103Q)mCFP cells, high-content imaging (AID 483;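 active = visual image review flags a hit and inhibition of aggregation exceeds 20%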;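 note: compound exposure lasted 3 days before fixation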;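 for nuclei count: percent of the per-plate median nuclei count of sample wells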); conditions: exon1htt(103Q)mCFP cell line, aggregate imaging, at 2 µM; inhibition of aggregation: stronger effect = higher value; nuclei count: measured here: cell count, toxicity
[3] = inhibitors of E-selectin induction by TNFa, primary screen, imaging, HUVEC, immunofluorescence, MLSMR starter and 10KST1 sets (AID 487;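 active = visually confirmed hit in the image check and inhibition above 20%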;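 for inhibition: signal is fraction of cell area covered by stained E-selectin grains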;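 for nuclei count: 100% = median nuclei count of all wells on the same plate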); conditions: HUVEC TNFalpha-induced E-selectin immunofluorescence imaging, at 2 µM; inhibition: stronger effect = higher value; nuclei count: measured here: cell number, toxicity
[4] = target: Voltage-gated potassium channel subunit beta-2 (Rattus norvegicus) (UniProt P62483); experiment: KvBeta enzyme negative modulators, primary screen, biochemical, NADPH fluorescence (AID 622;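 active = fluorescence slope higher than the sample average by over 3 SD, cut at about -0.22 in these data, passing the limit was not always enough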;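 note: slope of raw intensity against log time taken from 70 to 1610 s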); conditions: recombinant KvBeta, 4-cyanobenzaldehyde reduction, at 10 µM, stronger effect = higher value
[5] = target: Voltage-gated potassium channel subunit beta-2 (Rattus norvegicus) (UniProt P62483); experiment: KvBeta positive modulators, primary screen, biochemical, NADPH fluorescence (AID 623); conditions: Recombinant KvBeta, NADPH fluorescence decrease slope, 10 min; at 10 µM; stronger effect = lower value;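 note: fluorescence intensity change per second fitted from 20 to 320 s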
[6] = target: Alpha-2C adrenergic receptor (Homo sapiens) (UniProt P18825); experiment: modulators of alpha2C/GIRK thallium flux, primary screen, cell-based, HEK293 alpha2C/GIRK1/2 (AID 624;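 active = fluorescence slope after compound addition differing from the mean of all screened samples at 99.7% confidence, in either direction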;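 note: slope of fluorescence ratio to pre-addition baseline per second over 15 to 24 s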); conditions: thallium flux BTC fluorescence, at 10 µM, actives lie on both sides
[7] = inhibitors of Sendai virus-induced IRF3 signaling, primary screen, TLR/RLR signaling modifier project, cell-based, Sendai virus stimulus, luciferase, 10K MLSCN set (AID 602276;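 active = inhibition at or above 50% at 10 µM; inactive = inhibition below 50%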;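 note: firefly luciferase from ISG56 promoter only with Renilla not read in this screen; 0% = Sendai virus plus DMSO and 100% = medium plus DMSO without virus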); conditions: HEK293 RL24 IRF3 luciferase reporter, at 10 µM, stronger effect = higher value
[8] = inhibitors of poly I:C-induced TLR3 signaling, primary screen, cell-based, poly I:C stimulus, luciferase, 10K MLSCN set (AID 602277;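 active = inhibition of the reporter signal at or above 50%; inactive = inhibition below 50%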); conditions: HEK293-TLR3 RL24 IRF3 luciferase reporter, at 10 µM, stronger effect = higher value

Sequence of Voltage-gated potassium channel subunit beta-2 (Rattus norvegicus) (P62483 whole entry, looked up): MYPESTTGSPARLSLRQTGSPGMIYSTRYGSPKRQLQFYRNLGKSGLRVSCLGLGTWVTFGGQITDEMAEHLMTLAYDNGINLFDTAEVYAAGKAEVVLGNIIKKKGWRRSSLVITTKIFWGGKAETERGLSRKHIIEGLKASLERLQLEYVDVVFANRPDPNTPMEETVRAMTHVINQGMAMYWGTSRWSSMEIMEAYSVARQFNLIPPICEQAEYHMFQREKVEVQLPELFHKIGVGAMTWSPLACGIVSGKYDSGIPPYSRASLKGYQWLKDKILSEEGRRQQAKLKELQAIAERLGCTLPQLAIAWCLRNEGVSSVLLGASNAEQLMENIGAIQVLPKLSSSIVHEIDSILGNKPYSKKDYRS
Sequence of Alpha-2C adrenergic receptor (Homo sapiens) (P18825 whole entry, looked up): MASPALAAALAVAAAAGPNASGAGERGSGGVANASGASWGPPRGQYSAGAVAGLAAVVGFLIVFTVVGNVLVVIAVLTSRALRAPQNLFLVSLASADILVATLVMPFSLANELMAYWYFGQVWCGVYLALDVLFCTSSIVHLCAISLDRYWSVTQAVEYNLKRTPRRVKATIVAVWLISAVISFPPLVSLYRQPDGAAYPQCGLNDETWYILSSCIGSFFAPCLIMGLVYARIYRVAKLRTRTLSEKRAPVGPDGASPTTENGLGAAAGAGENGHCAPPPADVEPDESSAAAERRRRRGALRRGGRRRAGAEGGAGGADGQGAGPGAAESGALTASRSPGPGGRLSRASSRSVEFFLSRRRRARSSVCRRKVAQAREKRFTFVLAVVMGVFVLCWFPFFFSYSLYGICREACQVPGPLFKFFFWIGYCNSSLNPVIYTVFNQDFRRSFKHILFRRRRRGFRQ

SMILES	cell count [1]	inhibition [1]	inhibition of aggregation [2]	nuclei count [2] [%]	inhibition [3]	nuclei count [3] [%]	fluorescence slope [4]	NADPH fluorescence slope [5]	slope [6]	inhibition [7]	inhibition [8]
O=C(C1COc2ccccc2O1)N1CCCC1 (stereo not drawn)	283	-8.4% (inactive)	32.8% (active)	83.7	-72.5% (inactive)	99.2	-0.332 (inactive)	1.7e-05 (inactive)	0.0093 (inactive)	-11.4% (inactive)	3.67% (inactive)
O=C1CC(Sc2nnc(-c3ccccc3)o2)C(=O)N1c1ccccc1 (stereo not drawn)	677	-1.1% (inactive)	3.6% (inactive)	105	-12.2% (inactive)	91.1	-0.404 (inactive)	-6.5e-05 (inactive)	0.00487 (inactive)	4.52% (inactive)	3.11% (inactive)
COc1ccccc1-c1cc(C(=O)Nc2cc(C)nn2-c2ccccc2)no1	478	-9.3% (inactive)	-24.6% (inactive)	111	4.5% (inactive)	109	-0.381 (inactive)	-2e-05 (inactive)	0.00489 (inactive)	-1.99% (inactive)	16% (inactive)
CC1(C)CC(=O)C(C=Nc2ccncc2)=C(O)C1	463	4.9% (inactive)	3.3% (inactive)	103	-42.3% (inactive)	120	-0.607 (inactive)	5e-06 (inactive)	0.00629 (inactive)	-2.33% (inactive)	10.3% (inactive)
Cc1cc2c(=O)n(Cc3ccco3)c(SCC(=O)NCc3ccco3)nc2s1	502	3.1% (inactive)	3.2% (inactive)	84	-50% (inactive)	82.5	-0.393 (inactive)	1.9e-05 (inactive)	0.00738 (inactive)	14.9% (inactive)	17.7% (inactive)
O=C(Nc1cccc2ccccc12)c1ccc(Br)o1	638	5.6% (inactive)	7.9% (inactive)	104	18.2% (inactive)	94.7	-0.437 (inactive)	-1.5e-05 (inactive)	0.00359 (inactive)	2.74% (inactive)	19.8% (inactive)
CC1CN(c2nc3ccccc3nc2C(C#N)C(=O)OC2CCCCC2)CC(C)O1 (stereo not drawn)	382	-6.2% (inactive)	-28.8% (inactive)	116	-12.3% (inactive)	111	-0.364 (inactive)	2.4e-05 (inactive)	0.0019 (active)	15.1% (inactive)	22.4% (inactive)
Cc1cc(OCC(O)CN2CCN(CCO)CC2)ccc1C(C)C (stereo not drawn)	428	-0.5% (inactive)	16.4% (inactive)	94.9	24% (inactive)	93.2	-0.439 (inactive)	-3.1e-05 (inactive)	0.00431 (inactive)	9.34% (inactive)	29.3% (inactive)
CC(=O)c1c(OC(=O)c2ccco2)c2ccccc2n1C	386	1% (inactive)	15.7% (inactive)	72.8	-81.6% (inactive)	101	-0.367 (inactive)	-1.2e-05 (inactive)	0.00641 (inactive)	12% (inactive)	1.24% (inactive)
CC(C)(C)n1nnnc1C(c1cccs1)N1CCN(Cc2ccccc2)CC1 (stereo not drawn)	482	-5.1% (inactive)	0% (inactive)	100	-163% (inactive)	230	-0.606 (inactive)	-6.2e-06 (inactive)	0.00586 (inactive)	15.9% (inactive)	17.6% (inactive)
COC(=O)c1sc(N)c(C(=O)OC)c1COC(=O)C1CC(=O)N(Cc2ccco2)C1 (stereo not drawn)	303	-1.9% (inactive)	-1.7% (inactive)	100	-45.6% (inactive)	124	-0.265 (inactive)	-4.3e-05 (inactive)	0.00671 (inactive)	15.8% (inactive)	11.9% (inactive)
Cc1ccc2[nH]c(=O)c(C(c3nnnn3CCc3ccccc3)N3CCOCC3)cc2c1 (stereo not drawn)	715	-3.9% (inactive)	1.1% (inactive)	99	-38.7% (inactive)	95.6	-0.482 (inactive)	-4.6e-05 (inactive)	0.0072 (inactive)	0.935% (inactive)	26.5% (inactive)
CCSc1nnc(-c2ccc(OC)cc2)o1	651	11.1% (inactive)	0% (inactive)	99.1	61.5% (inactive)	106	-0.242 (inactive)	-1.2e-05 (inactive)	0.00568 (inactive)	-34% (inactive)	-118% (inactive)
CCCN(CCC)C(=O)C1CCN(c2cc(C)nc3c(-c4ccc(OC)c(OC)c4)c(C)nn23)CC1	651	6.6% (inactive)	-2.4% (inactive)	91.7	-68.7% (inactive)	124	-0.492 (inactive)	-2.2e-05 (inactive)	0.00708 (inactive)	4.7% (inactive)	7.43% (inactive)
CCn1cc(C(=O)NCCC2=CCCCC2)c(=O)c2cc(S(=O)(=O)N(C)C)ccc21	458	-6.1% (inactive)	38.5% (active)	79	-45.7% (inactive)	93.2	-0.563 (inactive)	-4.1e-05 (inactive)	0.00705 (inactive)	3.13% (inactive)	17.6% (inactive)
O=C(c1ccc2ccccc2n1)N1CCN(c2ccccc2)CC1	874	0% (inactive)	-15% (inactive)	107	-78.3% (inactive)	142	-0.476 (inactive)	9.7e-06 (inactive)	0.00614 (inactive)	-18.5% (inactive)	-4.71% (inactive)
CCn1cc(SCC(=O)NCC2CCCO2)c2ccccc21 (stereo not drawn)	692	-20.6% (inactive)	8.9% (inactive)	112	-8.7% (inactive)	102	-0.4 (inactive)	-4.5e-05 (inactive)	0.00573 (inactive)	3.88% (inactive)	15.1% (inactive)
COCCNC(=O)C(c1cccs1)N(C(=O)Cn1nnc2ccccc21)c1ccccc1 (stereo not drawn)	385	5.9% (inactive)	0.7% (inactive)	98.9	24.6% (inactive)	93.8	-0.506 (inactive)	-1.1e-05 (inactive)	0.00629 (inactive)	10.7% (inactive)	6.48% (inactive)
O=C(COC(=O)c1cnccn1)Nc1ccc2c(c1)OCO2	589	7.8% (inactive)	-8% (inactive)	103	-56.6% (inactive)	105	-0.484 (inactive)	-2.2e-05 (inactive)	0.00566 (inactive)	5.28% (inactive)	21.1% (inactive)
CC(C)(C)c1ccc(-c2nnc(SCCC#N)n2C2CCCC2)cc1	410	5.5% (inactive)	10.8% (inactive)	115	-2.3% (inactive)	97.3	-0.483 (inactive)	-3e-05 (inactive)	0.00637 (inactive)	-5.13% (inactive)	10.8% (inactive)
Cc1cc2c(c(=O)o1)C(C13C=CC(CC1)C3)C(C#N)=C(N)O2 (stereo not drawn)	326	5.3% (inactive)	-3.9% (inactive)	102	-56.1% (inactive)	118	-0.499 (inactive)	-5.8e-05 (inactive)	0.0051 (inactive)	5.92% (inactive)	13.6% (inactive)
COc1ccc(Cc2nc(-c3ccc(Br)cc3)no2)cc1	366	6% (inactive)	-7% (inactive)	105	-17.5% (inactive)	107	-0.28 (inactive)	2e-05 (inactive)	0.00781 (inactive)	-28.1% (inactive)	-62.7% (inactive)
Cc1cc(C(=O)Nc2sc3c(c2C#N)CCCCC3)cs1	651	6% (inactive)	-8.1% (inactive)	107	-7.5% (inactive)	100	-0.581 (inactive)	-1.2e-05 (inactive)	0.00236 (inactive)	-33.9% (inactive)	-119% (inactive)
c1cc(C(c2nnnn2C2CCCC2)N2CCOCC2)ccn1 (stereo not drawn)	392	-7.3% (inactive)	27.3% (inactive)	78.3	38.6% (inactive)	97.3	-0.522 (inactive)	2.4e-05 (inactive)	0.00524 (inactive)	18.3% (inactive)	21.2% (inactive)
Fc1cccc2sc(Nc3nnc(-c4ccco4)o3)nc12	404	-3.6% (inactive)	2.5% (inactive)	109	-0.9% (inactive)	94.5	-0.501 (inactive)	-4.9e-05 (inactive)	0.0148 (active)	-39.7% (inactive)	-83% (inactive)
Nc1nc(N2CCN(C/C=C/c3ccccc3)CC2)nc2ccccc12	563	7.3% (inactive)	2% (inactive)	69.5	-58.8% (inactive)	139	-0.607 (inactive)	-2.5e-05 (inactive)	0.00297 (inactive)	4.65% (inactive)	7.48% (inactive)
Cc1[nH]n(C(N)=S)c(=O)c1C(c1ccccc1)C(C#N)C#N (stereo not drawn)	694	9.6% (inactive)	-2.9% (inactive)	107	32.6% (inactive)	99.1	-0.38 (inactive)	5.1e-06 (inactive)	0.00522 (inactive)	-11.3% (inactive)	-18% (inactive)
O=c1c2ccccc2nc(SCc2cn3ccsc3n2)n1-c1ccc(F)cc1	607	6.1% (inactive)	9% (inactive)	103	59.6% (active)	71.6	-0.626 (inactive)	1.8e-05 (inactive)	0.00521 (inactive)	23.9% (inactive)	22.8% (inactive)
